# Screening data deposited in PubChem by National Center for Advancing Translational Sciences (NCATS).
# FH mod = Identification of activators of human fumarate hydratase by quantitative high-throughput screening; 54,000 tested, 0.22% active; FH coupled MDH/diaphorase resazurin fluorescence, 15 min; Potency, µM (titrated, usually from 79.9 µM), for inactives: top-dose activity change, negative = inhibition, actives largely listed as inhibitors; AID 1347055, 2019; further: on the % scale 0 is the no-effect control and ±100 the full control effect; the screen sought activators but most active calls are inhibition curves; nearly all actives have a fitted effect of over 45% in size
# Target sequence (P07954 whole entry, looked up): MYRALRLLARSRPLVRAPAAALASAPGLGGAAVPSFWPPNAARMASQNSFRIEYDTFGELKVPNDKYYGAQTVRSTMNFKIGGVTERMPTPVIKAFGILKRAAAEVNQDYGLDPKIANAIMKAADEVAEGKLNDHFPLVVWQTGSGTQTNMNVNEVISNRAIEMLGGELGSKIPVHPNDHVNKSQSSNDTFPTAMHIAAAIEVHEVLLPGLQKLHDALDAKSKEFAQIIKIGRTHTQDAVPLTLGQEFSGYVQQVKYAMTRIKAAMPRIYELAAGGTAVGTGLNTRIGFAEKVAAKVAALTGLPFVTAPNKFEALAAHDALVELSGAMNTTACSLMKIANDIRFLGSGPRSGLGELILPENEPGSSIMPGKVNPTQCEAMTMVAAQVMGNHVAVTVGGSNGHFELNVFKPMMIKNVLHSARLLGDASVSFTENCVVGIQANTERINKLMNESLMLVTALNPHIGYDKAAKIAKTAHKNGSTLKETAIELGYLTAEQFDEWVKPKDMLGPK
# HTT prom inh = HTT promoter inhibition; HEK293 HTT promoter firefly luciferase reporter, 24 h; Potency, µM (highest dose often 57.5 µM), for inactives: at the top dose activity change, negative = inhibition, actives largely listed as inhibitors; 48,000 tested, 0.93% active; further: nearly all actives have a fitted effect of over 50% in size
#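 HEK293 luciferase promoter-reporter cells (2,500/well) plated 24 h, then compounds added at up to 57.5 uM final for 24 h at 37 °C. Firefly luminescence by Dual-Glo, normalized to vehicle (0%) and zero RLU (-100%).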
# S16 F2sN tox = cytotoxicity in S16 Pmp22-F2sN Schwann cells. 43,000 tested, 0.48% active. S16 Pmp22-F2sN Schwann cells viability, CellTiter-Glo, 24 h. AID 1508642. Potency, µM (top dose mostly 57.5 µM), for inactives: at the highest dose activity change, negative = cytotoxicity, actives largely listed as cytotoxic; further: on the % scale 0 is the no-effect control and ±100 the full control effect; nearly all actives have a fitted effect of over 65% in size
#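 Viability was measured by CellTiter-Glo luminescence (15 min, room temperature). This followed 24 h at 37 °C of compound exposure (23 nL pin transfer) in S16 Pmp22-F2sN Schwann cells, 500-1,000 per well.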
# pS6 MEF inh = reduces mTORC1 signaling in Tsc2 and p53 null MEF cells. 44,000 tested, 0.78% active. Potency, µM (top dose mostly 38.3 µM), without a hit: at the top dose activity change, negative = inhibition, most hits filed as inhibitors. AID 493208. Tsc2-/- p53-/- MEF, phospho-rpS6 immunofluorescence/PI, 24 h;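 further: plate controls were DMSO for no effect and rapamycin for full effect; nearly all actives have a fitted effect of over 50% in size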
#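 Tsc2-/-, p53-/- MEFs (empty-vector stable line) in DMEM + 10% FBS were treated with compounds 24 h at 37 degree Celsius, fixed, and immunostained for phospho-rpS6 (Alexa-488) with propidium iodide counterstain. Laser-scanning cytometry gave % positive cells, normalized against 7.5 nM rapamycin and DMSO.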
# PMP22 txn = modulators of PMP22 gene transcription in S16 Schwann cells; S16 Pmp22-F2sN Schwann cells (luciferase reporters placed in the Pmp22 gene), FLuc/NLuc coincidence luminescence, 24 h; Potency, µM (series often up to 57.5 µM), inactives show top-dose activity change, negative = inhibition, usual class: inhibitors; 43,000 tested, 2% active; active means clear falling dose curves in both reporters; inconclusive means both reporters move, but less clearly or upward; inactive means either reporter flat; the % is the NLuc reporter signal; further: on the % scale 0 is the no-effect control and ±100 the full control effect
#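 Reporter cells (S16 Pmp22-F2sN, 500–1,000 per well) exposed to compounds for 24 h, 37C, 5% CO2; lysis with FLuc read after 10 min, then Stop&Glo and NLuc read after 10 min.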
# HTT-AS promoter = HTT-AS promoter activation | 48,000 tested, 0.24% active | AID 1508624 | Potency, µM (highest dose often 57.5 µM), for the others: at the highest dose activity change, positive = activation, usual class: activators | HEK293 HTT-AS promoter firefly luciferase reporter, 24 h; response scale: percent change from vehicle, -100% = no light; further: nearly all actives have a fitted effect of over 55% in size
#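 HEK293 Fluc reporter, 2,500 cells/well, 24 h pre-culture; cpds up to 57.5 uM final, 24 h 37 degrees C; Dual-Glo, 10 min RT; normalized vehicle = 0%, zero RLU = -100%.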
# The depositor's hits bear a star; ? = inconclusive; / = not tested or not shown; ! = repeats disagree; [ ] = remark or other dose. Sampled rows, rich in hits. Any-hit rate of the full collection: about 3.3%. Unless noted, the call rests on the fitted dose curve; in most records, active means well fitted curve in the direction sought with a large enough effect; inconclusive means small, poorly fitted or top-dose-only effect, or another doubt; inactive means no such curve, though single readings can be large; an effect the other way counts as inactive or inconclusive. Potency means the concentration at half of the fitted maximal effect.
SMILES,FH mod,HTT prom inh,S16 F2sN tox,pS6 MEF inh,PMP22 txn,HTT-AS promoter
C=CC(C)(O)CC[C@@H]1[C@@]2(C)CCCC(C)(C)C2CC[C@@]1(C)O (some centres undefined),-8.7%,/,/,/,/,/
O=C(Nc1cccc2cccnc12)c1cccc2ccccc12,-21.9%,41.5%,1.7%,-5.0%,?,22.5%
COc1ccc(-c2cc(C(F)(F)F)nc(S(=O)(=O)CCCC(=O)Nc3cccc(O)c3)n2)cc1OC,1.9%,-9.4%,8.91µM*,?,5.97µM*,-41.7%
Cc1cccc(N2CCN(C(=O)c3ccc4c(c3)N(Cc3ccccc3F)C(=O)c3ccccc3S4=O)CC2C)c1 (centres undefined),-21.2%,?,10.9%,-9.6%,9.04µM*,-32.5%
COc1ccc(CNC(=O)c2cnn(-c3ccc(C)cc3)c2-n2cccc2)cc1OC,-4.4%,15.8µM*,?,-2.9%,?,-37.4%
COc1cc(C(=O)NC2CCN(C)CC2)ccc1Nc1ncc2c(n1)N(C1CCCC1)CC(F)(F)C(=O)N2C,-1.6%,/,/,/,/,/
COc1ccc(CN2CCc3c(c(=O)n4ncc(C(=O)N5CCN(c6ccccc6OC)CC5)c4n3C)C2)cc1,8.7%,1.78µM*,?,-11.9%,?,-87.6%
COc1ccc(OC)c(CNC(=O)c2ccc3nc(C(C)C)oc3c2)c1,-15.6%,-12.0%,-3.6%,0.0%,1.8%,1.0%
Cc1cc(C)c(NS(=O)(=O)c2ccc(-c3cnc(C4CC4)o3)cc2)c(C)c1,?,?,0.794µM*,?,?,-50.2%
CC(=O)O[C@]1(C(C)=O)CC[C@H]2[C@@H]3C[C@H](C)C4=CC(=O)C=C[C@]4(C)[C@@]3(F)[C@@H](O)C[C@@]21C,-1.7%,/,/,/,/,/
Nc1nc(NC2CC2)cc(-c2cccc(Cl)c2Cl)n1,-0.2%,/,/,/,/,/
COc1ccccc1CNS(=O)(=O)c1cc(C(=O)Nc2cccc(C(F)(F)F)c2)ccc1F,?,28.2µM*,-9.6%,?,?,-46.9%
CCc1cccc(NS(=O)(=O)c2ccc3c(c2)CC(C)N3C(=O)C2CC2)c1 (centres undefined),?,14.1µM*,?,-7.5%,?,-78.9%
C=C(C)[C@@H]1CC[C@]2(C(=O)O)CC[C@]3(C)C(CCC4[C@]5(C)C(CC[C@]43C)C(C)(C)[C@@H](O)[C@@H]5C(=O)O)C12 (some centres undefined),3.1%[53.3 µM],/,/,/,/,/
Cc1ccc(C)c(NC(=O)Cn2nnc(C(=O)NCc3ccco3)c2N)c1,7.4%,?,?,-20.4%,10.1µM*,-34.3%
CCOC(=O)c1ccc(N2C(=O)c3[nH]nc(-c4ccccc4)c3C2c2cccs2)cc1 (centres undefined),-21.8%,15.8µM*,-24.6%,?,?,-62.8%
COc1ccc(C#Cc2ccc(C(=O)N3CCC[C@@H](CO)C3)cc2)cc1,6.3%,/,/,/,/,/
Cc1noc(C)c1S(=O)(=O)N1CCC(C(=O)N2CCN(c3ccccc3)CC2)CC1,2.5%,-26.2%,9.9%,2.7%,-17.2%,-22.8%
CC(=O)OC1C[C@]2(C)C(O)CC(C)=C[C@H](OC(=O)c3ccc(O)cc3)C2[C@]1(O)C(C)C (some centres undefined),3.0%[53.3 µM],/,/,/,/,/
O=C(c1ccc(OC(F)F)c(C#Cc2ccccn2)c1)N1Cc2cccnc2C1,4.8%,/,/,/,/,/
COc1ccccc1CNC(=O)c1ccc(-c2nc(CN3CCc4ccccc43)c(C)o2)cc1,-30.0%,17.8µM*,-6.3%,-26.5%,?,-36.6%
COc1ccc(CNC(=O)c2ccc3nc(C(C)C)oc3c2)cc1OC,-28.9%,?,28.2µM*,0.0%,?,-34.7%
Cc1cc(-c2ccc(S(=O)(=O)Nc3cccc(C)c3C)s2)on1,-9.7%,?,?,?,10µM*,-36.1%
CCOC(=O)c1cc2c(=O)n3ccccc3nc2n(CC(C)C)c1=NC(=O)C(C)(C)Oc1ccc(Cl)cc1,0.0%,-12.8%,-2.3%,3.4%,?,-1.8%
C#CCN(Cc1cc2c(=O)[nH]c(C)nc2cc1Br)c1ccc(C(=O)NCc2cccnc2)cc1,9.7%,/,/,/,/,/
SMILES,FH mod,HTT prom inh,S16 F2sN tox,pS6 MEF inh,PMP22 txn,HTT-AS promoter
O=C(COc1ccccc1)N(Cc1cccnc1)c1nc2ccc(F)cc2s1,-24.2%,22.7%,-23.6%,2.2%,-27.3%,?
Cc1cccc(C(=O)Nc2c(C(=O)NCc3ccc(Cl)cc3)sc3nc(C)cc(C)c23)c1,-3.0%,?,?,13.1µM*,?,-50.3%
COc1ccc(N2CCN(C(=O)C(C)n3nc(C)c4sc5ccccc5c4c3=O)CC2)cc1 (centres undefined),-20.3%,-0.1%,11.7%,1.31µM*,?,2.4%
C=C1C(=O)O[C@H]2C3=C(C)CCC[C@]3(C)C(=O)C[C@@H]12,3.6%,/,/,/,/,/
COc1cc(O)c2c(c1)/C=C/C[C@H](O)[C@H](O)C(=O)/C=C\C[C@H](C)OC2=O,-5.7%,/,/,/,/,/
COc1cccc(N2CCN(C(=O)c3ccc4nc(N5CCC(C)CC5)sc4c3)CC2)c1,-19.7%,?,?,-1.5%,-23.4%,-63.7%
COC(=O)C(NC(=O)CCc1c(C)nc2cc(-c3cccc(F)c3)nn2c1C)C(C)C (centres undefined),-2.5%,11.2µM*,13.6%,-3.7%,-0.7%,-65.7%
COc1ccc(N(C(=O)Cn2nnc3ccccc32)C(C(=O)NCc2ccccc2)c2ccc(F)cc2)cc1 (centres undefined),7.7%,-12.1%,2.8%,1.6%,-29.4%,-15.9%
Cc1nc2cc(-c3cccc(F)c3)nn2c(C)c1CCC(=O)NC1CCCCC1,-7.5%,1.26µM*,21.2%,-11.4%,16.1%,-68.8%
CC(=O)OC1C(O)C(C)=C(CCC(C)CC(=O)O)C2(C)CCCC(C)(C)C12 (centres undefined),-0.2%[53.3 µM],/,/,/,/,/
CC[C@@H](Nc1c(Nc2cccc(C(=O)N(C)C)c2O)c(=O)c1=O)c1ccc(C)o1,-0.1%,/,/,/,/,/
CCOc1ccc(CNS(=O)(=O)c2ccc(-c3coc(C)n3)cc2)cc1OC,-6.0%,25.1µM*,-14.5%,-1.5%,?,-37.3%
CC(C)(C)OC(=O)N1CCC(c2c(C(=O)NCCN3CCC(Cc4ccccc4)CC3)cnn2-c2cccc(Cl)c2)CC1,?,?,25.1µM*,14.7µM*,?,-52.3%
